Data on 40 compounds can be found in PubChem BioAssay.

A number with no mark means an inactive call. Activity calls are given as the source filed them.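 The calls were made as follows, unless noted: active = mean inhibition above 46.5%, the solvent-only control mean plus 3 SD; inactive = the rest.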

Chain of Nuclear receptor coactivator 2 (Homo sapiens) (Q15596 whole entry, looked up, the tested form may be a part): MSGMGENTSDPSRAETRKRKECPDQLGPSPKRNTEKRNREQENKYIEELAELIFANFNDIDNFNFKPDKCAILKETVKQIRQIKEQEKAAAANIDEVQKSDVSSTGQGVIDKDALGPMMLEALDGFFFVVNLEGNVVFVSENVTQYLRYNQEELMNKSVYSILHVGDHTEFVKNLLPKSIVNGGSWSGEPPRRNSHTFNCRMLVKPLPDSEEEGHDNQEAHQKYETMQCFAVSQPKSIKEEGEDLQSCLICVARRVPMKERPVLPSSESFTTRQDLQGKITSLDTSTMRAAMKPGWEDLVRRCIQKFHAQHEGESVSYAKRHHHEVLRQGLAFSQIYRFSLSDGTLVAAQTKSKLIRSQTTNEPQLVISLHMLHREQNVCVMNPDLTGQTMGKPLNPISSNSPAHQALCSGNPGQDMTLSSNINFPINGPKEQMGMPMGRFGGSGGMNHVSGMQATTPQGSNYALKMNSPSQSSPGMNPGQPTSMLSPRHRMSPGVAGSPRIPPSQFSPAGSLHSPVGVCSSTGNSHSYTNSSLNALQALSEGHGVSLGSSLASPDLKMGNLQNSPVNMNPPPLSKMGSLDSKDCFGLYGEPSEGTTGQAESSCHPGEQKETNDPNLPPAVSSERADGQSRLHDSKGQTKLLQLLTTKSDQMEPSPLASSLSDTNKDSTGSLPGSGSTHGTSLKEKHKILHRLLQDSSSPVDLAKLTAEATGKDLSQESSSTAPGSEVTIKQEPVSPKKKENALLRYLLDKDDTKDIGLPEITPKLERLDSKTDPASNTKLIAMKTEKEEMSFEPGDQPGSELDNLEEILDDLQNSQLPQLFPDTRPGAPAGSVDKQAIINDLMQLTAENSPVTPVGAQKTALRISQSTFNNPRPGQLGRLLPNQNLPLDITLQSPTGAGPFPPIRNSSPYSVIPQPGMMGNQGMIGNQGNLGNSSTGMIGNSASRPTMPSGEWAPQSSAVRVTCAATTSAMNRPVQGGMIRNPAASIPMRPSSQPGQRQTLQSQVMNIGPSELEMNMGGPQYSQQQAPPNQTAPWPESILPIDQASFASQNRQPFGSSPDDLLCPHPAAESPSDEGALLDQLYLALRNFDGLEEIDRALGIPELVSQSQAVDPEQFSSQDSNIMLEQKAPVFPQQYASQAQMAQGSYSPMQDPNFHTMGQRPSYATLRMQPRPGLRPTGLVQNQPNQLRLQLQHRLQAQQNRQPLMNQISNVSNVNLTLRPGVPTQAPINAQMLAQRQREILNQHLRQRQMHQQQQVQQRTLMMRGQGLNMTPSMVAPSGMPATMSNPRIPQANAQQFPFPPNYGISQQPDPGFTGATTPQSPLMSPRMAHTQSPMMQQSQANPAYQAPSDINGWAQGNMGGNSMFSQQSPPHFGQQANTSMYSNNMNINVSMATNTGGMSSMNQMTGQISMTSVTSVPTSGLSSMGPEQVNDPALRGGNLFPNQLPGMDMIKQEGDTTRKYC

One experiment concerns transactivating tegument protein VP16 (Human herpesvirus 1). The experiment is described as follows: compounds suppressing VP16-driven luciferase signal – cell-based, luminescence, single concentration, counter-screen for SRC2 inhibitor project (AID 652007; in the data active = inhibition above about 36%). The conditions noted are these: cell-based VP16 transactivation luciferase reporter, at 8.9 µM, hits give high values. In general terms: A counterscreen serves to expose hits that act by an unwanted route or on another target.
Regarding `Cc1ccc2occ(/C=N/NC(=O)[C@@H](N)Cc3ccccc3)c(=O)c2c1`, the inhibition (commonly the relative decrease from the control value, in per cent) was 4.17%.
On to `CCn1c(Oc2ccccc2F)nc2c1c(=O)n(C)c(=O)n2C`, for which the inhibition was -5.89%.
Turning to `O=C(c1cncc(Br)c1)N1CCc2ccccc2C1`, the inhibition is 1.4%.
As for `O=C(NC1CCCCC1)C(c1cccnc1)N(C(=O)CCl)c1ccc(F)cc1` (stereo unspecified), the inhibition is 64.5% (active).
With `COc1ccc(/C=C2/SC(=S)N(CCCC(=O)Nc3ccccc3C(=O)O)C2=O)cc1`, the inhibition is 66.5% (active).
Consider `CCc1ccc(-c2nc(CSCC(=O)NCc3ccco3)c(C)o2)cc1`, for which the inhibition is 41.4% (active).

The next experiment addresses Nuclear receptor coactivator 2 (Homo sapiens) (UniProt Q15596). Nature of the experiment: inhibition of GAL4-SRC2 driven luciferase expression – cell-based, luminescence, HEK293, triplicate, confirmation (AID 652008).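 Also: 0% = DMSO-treated cells and 100% = Gossypol at 36 µM.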 To be noted: HEK293 GAL4-SRC2 luciferase reporter, at 8.9 µM, hits give high values.
On to `S=c1[nH]nc(C2CCCCC2)n1/N=C/c1ccncc1`, for which the inhibition was 51.4% (active).
Consider `Cc1ccc2nc(-c3ccccc3)cn2c1`, for which the inhibition is 51.8% (active).
For the compound `CN1CCN(c2ccc(NC(=O)N3CCc4ccccc43)cc2)CC1`, the inhibition was 53.1% (active).
In the case of `O=C1CCCCC1Sc1nnc(-c2ccc3c(c2)OCO3)o1` (stereo unspecified), the inhibition is 53.1% (active).
For the compound `Brc1cccc(CSc2nnc(-c3ccncc3)o2)c1`, the inhibition was 27.6%.
For the compound `S=C(c1ccc(-c2ccccc2)cc1)N1CCOCC1`, the inhibition was 79.1% (active).
In the case of `COc1cccc(Nc2ncnc3ccc(Br)cc23)c1`, the inhibition is 34.5%.
For `COCCn1c(C)cc(C2=NNC(=NC3CC3)SC2)c1C`, the inhibition is 96.7% (active).
As for `Cc1ccc(C(=O)Nc2cnc3ccccc3c2)cc1`, the inhibition was 84.9% (active).
Take `CCN(c1ccc(OC)cc1)c1ncnc2nc[nH]c12`: the inhibition was 45.7%.
As for `OCCN1CCN(c2ncnc3ccc(Br)cc23)CC1`, the inhibition was 36%.
For the compound `O=C(O)C1CC=CCC1C(=O)Nc1ccc2c(c1)OCCO2` (stereo unspecified), the inhibition was 6.92%.
On the same count and under the same terms, under `CCCN1C=CC(=C2C(=O)c3ccccc3C2=O)C=C1` stands 91.3% (active); under `Nc1ncnc(N2CCc3ccccc32)c1[N+](=O)[O-]`, 55.2% (active); under `CCN(CC)c1ccc(/C=N/NC(=O)c2nnn(-c3nonc3N)c2C(C)C)c(O)c1`, 29.9%.
Consider `COCCNc1nc(Oc2cncc(Cl)c2)c2sccc2n1`, for which the inhibition was 45.5%.
Consider `Cc1cc(Sc2nnc(/N=C/N(C)C)s2)c2ccccc2n1`, for which the inhibition is 24.6%.
Take `CN(Cc1nccs1)C(=O)c1cc(COc2cccc3cnccc23)on1`: the inhibition is 51.8% (active).
Still for that read-out and setting: under `CC(=O)/C(N=Nc1ccc2c(c1)OCCO2)=C(\C)O` stands 65.4% (active); under `Cc1cc(C(=O)COc2cccnc2[N+](=O)[O-])c(C)n1-c1ccccc1`, 68.1% (active); under `Cc1cc(/C=N/Nc2ncnc(N)c2[N+](=O)[O-])c(C)n1-c1ccccc1`, 61.2% (active).
For the compound `c1cc(-c2nnc3sc(C4CCCCC4)nn23)ccn1`, the inhibition was 35.7%.
On to `COc1ccc(N(C(=O)CCl)C(C(=O)NC2CCCCC2)c2cccnc2)cc1` (stereo unspecified), for which the inhibition is 69% (active).
For the compound `O=C(Nc1ccc(C(=O)N2CCOCC2)cc1)Nc1cccc(C(F)(F)F)c1`, the inhibition is 36.4%.
Take `CCCC(=O)NC(c1ccc(Cl)cc1Cl)c1ccc2cccnc2c1O` (stereo unspecified): the inhibition is 17.2%.
Regarding `CC(/C=C1\SC(=O)N(CCCC(=O)O)C1=O)=C\c1ccccc1`, the inhibition is 95.4% (active).
`CN(C)c1ccc(C(=S)Nc2ccccc2)cc1`: the inhibition is 51.1% (active).
As to `Cc1ccc(C(=O)CN2C(=O)c3ccccc3S2(=O)=O)cc1`, the inhibition was 61.9% (active).
On to `CC(=O)Nc1nc(-c2ccc3c(c2)CC(C)N3C(=O)C2CC2)c(C)s1` (stereo unspecified), for which the inhibition was 41.8%.
Consider `CN(C)C(=O)c1cccc(-c2cnc3sc(NCc4ccc5c(c4)OCO5)nn23)c1`, for which the inhibition is 62.2% (active).
The same measure, in the same setting: then `Cc1ccc(/C=C2\SC(=S)N(CCCC(=O)NNC(=O)c3ccccc3O)C2=O)cc1`, with 95.4% (active); and `COc1ccc(-n2c(C)c([N+](=O)[O-])c3ccc(O)c(CN4CCCCC4)c32)cc1`, with 48.4% (active); and `c1ccc(CCc2nn3c(-c4ccncc4)nnc3s2)cc1`, with 50.8% (active).
On the same count and under the same terms, under `OCCN(CCO)CC(O)COc1ccc(C23CC4CC(CC(C4)C2)C3)cc1` (stereo unspecified) stands 81.9% (active); under `Cc1ccc2occ(/C=N/NC(=O)[C@@H](N)Cc3ccccc3)c(=O)c2c1`, 44.1%.
As for `CCn1c(Oc2ccccc2F)nc2c1c(=O)n(C)c(=O)n2C`, the inhibition was 48.6% (active).
Consider `O=C(c1cncc(Br)c1)N1CCc2ccccc2C1`, for which the inhibition was 15.9%.
`O=C(NC1CCCCC1)C(c1cccnc1)N(C(=O)CCl)c1ccc(F)cc1` (stereo unspecified): the inhibition was 64.8% (active).
`COc1ccc(/C=C2/SC(=S)N(CCCC(=O)Nc3ccccc3C(=O)O)C2=O)cc1`: the inhibition was 72.3% (active).
Regarding `CCc1ccc(-c2nc(CSCC(=O)NCc3ccco3)c(C)o2)cc1`, the inhibition was 70.5% (active).
